Source: PubChem
BoNT-F LC inh – inhibitors of Botulinum neurotoxin F light chain protease. Multiplex microsphere protease cleavage assay, flow cytometry. inhibition, % at 10 µM. 360,000 tested, 0.22% active. AID 588497; in the data active = inhibition above about 35%, passing the limit was not always enough; inconclusive = no clear call, values can overlap the other calls; note: plate controls were buffer without enzyme for full effect and enzyme alone for no effect
BoNT-A LC inh2 – blocks Botulinum neurotoxin A light chain protease; multiplex microsphere protease substrate cleavage, flow cytometry; inhibition, % at 10 µM; 360,000 tested, 0.17% active; AID 588499; note: plate controls were buffer without enzyme for full effect and enzyme alone for no effect
SSB-PriA inh – inhibitors of Klebsiella pneumoniae PriA binding to SSB C-terminal tail; AlphaScreen SSBct-PriA binding, biotinylated peptide; inhibition, % at 33 µM; 430,000 tested, 0.6% active; in the data active = inhibition mostly above about 37%, no sharp cut-off; inactive = mostly below about 20%;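 note: plate controls were negative control peptide for no effect and reference peptide for full effect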
Anthrax LF prot – blocks Bacillus anthracis lethal factor protease. P15917. multiplex microsphere protease cleavage assay, LF. inhibition, % at 10 µM. 360,000 tested, 0.12% active. AID 588501; note: plate controls were buffer without enzyme for full effect and enzyme alone for no effect
Bead autofluor – counter-screen for toxin protease inhibitors: compound fluorescence; compound autofluorescence counterscreen, microsphere flow cytometry; active compounds read high; fluorescence intensity (no concentration beside the values); 360,000 tested, 3.1% active; in the data active = fluorescence intensity above about 16000; inconclusive = no clear call, values can overlap the other calls
An asterisk follows results filed as active; ? = inconclusive; . = not tested or not shown; ! = not confirmed by another sample. The list is not random: actives were taken first. Their share in the collection is about 3.1%. Cut-off read from the data, not from the text of the source, unless noted: active = inhibition above about 30%; inconclusive = no clear call, values can overlap the other calls; inactive = below that.

SMILES | BoNT-F LC inh | BoNT-A LC inh2 | SSB-PriA inh | Anthrax LF prot | Bead autofluor
C=CCNC(=O)COc1ccc(Br)cc1Cl | 6 | 4 | 2 | -10 | 20768*
CCOc1ccc(CCN2C(=O)CCC2(C)C(=O)NC(C)CC)cc1OCC (stereo unspecified) | 0 | 0 | 1 | 2 | 23716*
CC(=O)N=c1sc2ccccc2n1C | -2 | -1 | -2 | -3 | 2950
COc1cccc(C(=O)NCCCNc2nc3cc(C)cc(C)c3cc2C#N)c1 | -3 | 1 | . | 1 | 3892
Cc1cc(C)n(C(=O)c2ccc(Cn3nc(C)c(Br)c3C)o2)n1 | -4 | 0 | -10 | -2 | 23364*
CCc1nnc(NC(=O)/C=C/c2ccco2)s1 | 44* | 4 | 7 | 2 | 2625
COc1ccc(Cc2nnc(C3CCN(C(=O)C4CC4)CC3)s2)cc1 | . | . | 10 | . | .
O=C(c1cccc(S(=O)(=O)N2CCCCCC2)c1)N1CCN(c2ccccc2)CC1 | -4 | -1 | 3 | -2 | 4203
Cc1cc(C)c2sc(N(CCN(C)C)C(=O)c3ccc4ccccc4c3)nc2c1 | 6 | 0 | 43*! | -8 | 5312
O=C(Nc1ccccc1)N1CCOCC1 | 3 | 0 | -9 | -5 | 6476
O=C(O)CSc1nc2c(c(=O)[nH]1)CCCC2 | -9 | -8 | 1 | -2 | 24867*
O=C(CSc1nccn1-c1ccccc1)c1ccc(Cl)cc1 | 3 | 0 | 16 | 0 | 2584
O=c1cnnc(NN=Cc2ccccn2)[nH]1 | . | . | 71* | . | .
CCCCNC(=O)c1nnn(-c2ccccc2F)c1C | . | . | -2 | . | .
CCN(CC)S(=O)(=O)c1ccc(NC(=O)c2ccccc2N(C)S(C)(=O)=O)cc1 | 3 | ? | -6 | -7 | 21922*
Cc1cc(OC(=O)CCCNC(=O)OC(C)(C)C)c2c3c(c(=O)oc2c1)CCC3 | -1 | 0 | -6 | -2 | 9254
COc1ccc(NC(=O)N2CCCC(c3nc(-c4ccc(OC)cc4)no3)C2)cc1 (stereo unspecified) | -1 | 0 | -10 | -1 | 2742
CN(C)CCN(C(=O)c1ccc2ccccc2c1)c1nc2ccc(F)cc2s1 | 4 | 1 | 44*! | -2 | 5363
CCC1(C)COC2(OC1)C(=O)Nc1ccccc12 (stereo unspecified) | 0 | 0 | -11 | 1 | 20257*
CN(C)CCNC(=O)C(=O)NCC(c1ccc(N(C)C)cc1)N1CCc2ccccc2C1 (stereo unspecified) | . | . | 31 | . | .
O=C(Nc1cccc(O)c1)c1ccc(Br)c(S(=O)(=O)N2CCCCC2)c1 | -6 | -4 | -2 | -3 | 24544*
N#Cc1nc(-c2ccc(Cl)cc2)oc1NCc1cccc2c1OCO2 | -2 | 1 | -6 | -1 | 19143*
Cc1ccc(C)c(OCCCN2CCCC2)c1 | 0 | -1 | -16 | 0 | 21161*
O=C(COC(=O)c1ccccn1)NCc1ccc(Cl)cc1Cl | -7 | -3 | -2 | -1 | 9588
CCCN1C(=O)c2ccccc2NC1c1ccc(Cl)c(Cl)c1 (stereo unspecified) | -14 | -1 | 37 | 6 | 4053
SMILES | BoNT-F LC inh | BoNT-A LC inh2 | SSB-PriA inh | Anthrax LF prot | Bead autofluor
CCCCCCSc1cc(-c2nc3cc(C)ccn3c2NC2CCCCC2)ccc1OC | 3 | 0 | 10 | -7 | 15927
COc1ccc2nc(NC(=S)N(C)C)sc2c1 | -4 | -3 | 1 | -1 | 23623*
COc1ccc(C(C)=O)cc1CSc1nnc(-c2ccccc2O)n1-c1ccccc1 | -2 | 1 | 4 | -2 | 19750*
Cc1nnc2ccc(OCCNC(=O)Nc3ccc(Cl)cc3)nn12 | . | . | -18 | . | .
O=C(NCCSC1CCOCC1)Nc1ccccc1Cl | . | . | -15 | . | .
O=C(CC1NCCNC1=O)Nc1ccc(Cl)c(Cl)c1 (stereo unspecified) | -5 | 0 | -5 | 0 | 2212
Cc1cc(C(=O)Nc2ccon2)c(C)o1 | 6 | 0 | 10 | -3 | 4012
CCOc1ccc2nc(NC(=O)Cc3csc(NC(=O)Nc4ccc(Cl)cc4)n3)sc2c1 | . | . | -19 | . | .
Cc1ccc(-n2c(SCC(=O)NCc3ccco3)nnc2-c2cccnc2)c(C)c1 | 1 | 1 | 6 | 2 | 22964*
O=C(Nc1cccc(-c2ccc(N3CCOCC3)nn2)c1)c1ccccc1Br | . | . | 9 | . | .
O=C(CCc1ccc(Oc2cc([N+](=O)[O-])cc([N+](=O)[O-])c2)cc1)N1CCCCC1 | 3 | 0 | 45* | -3 | 4486
Cc1csc(=O)n1CC(=O)Nc1nc(-c2ccccn2)cs1 | . | . | 107* | . | .
CCCCOC(=O)c1ccc(NS(=O)(=O)c2cc(-c3nnnn3CC)ccc2OC)cc1 | 4 | 1 | -1 | -2 | 3245
N#Cc1ccsc1NC(=O)CSc1nncs1 | -6 | 0 | -10 | -4 | 3807
Nc1ccc(CCCC(=O)NCc2cccnc2)cc1 | 4 | 1 | . | -7 | 3886
CC(C)(Oc1ccc(Cl)cc1)C(=O)N1C2CCC1COC2 | . | . | -7 | . | .
Cc1ccc(-c2csc(C(C#N)=C3CCC(c4ccccc4)CC3)n2)cc1 (stereo unspecified) | . | . | -12 | . | .
COc1ccc(OC)c(-n2c(O)c(C=NCc3ccc4c(c3)OCO4)c(=O)[nH]c2=O)c1 | -3 | -1 | -9 | -1 | 16727*
C[C@H](Oc1ccccc1F)C(=O)O | . | . | -11 | . | .
CC(C)N1C(=O)S/C(=C/c2cccnc2)C1=O | 2 | ? | -3 | -3 | 22160*
Cc1cc(O)cc2occ(O)c12 | . | . | -4 | . | .
CCOC(=O)C(NCc1ccccn1)(NC(=O)c1cccnc1)C(F)(F)F (stereo unspecified) | -15 | -1 | 51* | -5 | 2187
Cc1ccc(NC(=O)CN2CCC(C(=O)NCCn3nc(-c4ccco4)ccc3=O)CC2)c(C)c1 | . | . | -4 | . | .
CC1CCc2c(sc(NC(=O)c3ccc4ncsc4c3)c2C(N)=O)C1 (stereo unspecified) | . | . | 0 | . | .
O=C(Nc1nc(-c2ccccn2)cs1)C1CC(=O)N(c2ccc3c(c2)OCCO3)C1 (stereo unspecified) | -14 | 0 | 78* | 1 | 10026
SMILES | BoNT-F LC inh | BoNT-A LC inh2 | SSB-PriA inh | Anthrax LF prot | Bead autofluor
O=S(=O)(NN=Cc1ccc2c(c1)OCO2)c1ccc(F)cc1 | . | . | -2 | . | .
CCOC(=O)c1c(NC(=O)CCN2CCN(C)CC2)sc(C)c1-c1ccc(Cl)cc1 | . | . | 10 | . | .
CCOC(=O)c1sc(-c2ccc(F)cc2)cc1N | -9 | -5 | -46 | -2 | 25606*
COc1ccccc1-c1cc(C(=O)NN=Cc2cnn(C)c2C)c2ccccc2n1 | . | . | 3 | . | .
Cc1ccc(Nc2cc(C)nc3c(C)c(C)cc([N+](=O)[O-])c23)cc1 | . | . | 66* | . | .
Cc1nnc(C)n1/N=C/c1ccc(C(=O)O)cc1 | 1 | 0 | . | 3 | 22576*
